Values joined by “and” are separate entries in the source; they are usually repeats but may differ in a detail not shown here. Identical values can stand only once. Inconclusive results are not listed. A call without a number means that no potency is given here. More than one record can exist for a structure, and the calls need not agree. Active and inactive are the calls of the source. Unless noted, the call rests on the fitted dose curve; in most records, active means well fitted cell-killing curve with a large enough effect in the repeat runs; inconclusive means weak or mixed curves, or effect the other way; inactive means flat fitted curve, though single readings scatter.
experiment: Nuclear factor erythroid 2-related factor 2/antioxidant responsive element (Nrf2/ARE) small molecule agonists: qHTS cell viability counter screen in human keratinocytes (AID 1919968); conditions: KeratinoSens HaCaT ARE cells viability, CellTiter-Fluor, 24 h; series mostly up to 92.4 µM; further: nearly all actives have a fitted effect of over 55% in size
Method in brief: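 Stably transfected HaCaT (KeratinoSens), 1,500/well. Test agents in DMSO were applied for 23 h, 37 C/5% CO2. CellTiter-Fluor was incubated 1 h before the fluorescence read.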
Potency means the concentration at half of the fitted maximal effect.

Compound | Potency
C=CC=O | inactive
CCC(C)(C#N)N=NC(C)(C#N)CC (stereo unspecified) | inactive
c1nc[nH]n1 | inactive
c1ccc(Nc2ccc3ccccc3c2)cc1 | 68.2 µM (active)
CCOP(=O)(OCC)OP(=O)(OCC)OCC | inactive
Nc1cccnc1 | inactive
Clc1ccccc1Cl | inactive
CCN(CC)C(=S)S | 27.5 µM (active) and 7.65 µM (active) and 13.7 µM (active)
CC(C)Nc1nc(Cl)nc(NC(C)C)n1 | inactive
Nc1ccc(-c2ccc(N)c(N)c2)cc1N | inactive
CC(C)OS(C)(=O)=O | inactive
CCCCOC(=O)c1ccccc1C(=O)O | inactive
CC(=O)[O][Hg][c]1ccccc1 | 1.08 µM (active) and 2.17 µM (active) and 3.35 µM (active)
CCCCCCCCCl | inactive
C#CCOS(=O)OC1CCCCC1Oc1ccc(C(C)(C)C)cc1 (stereo unspecified) | 68.7 µM (active) and inactive
O=S(=O)(O)OOS(=O)(=O)O | inactive
ClCC(Br)CBr (stereo unspecified) | inactive
CC(C)C#N | inactive
CCOC(=O)CC(SP(=O)(OC)OC)C(=O)OCC (stereo unspecified) | inactive

Compound | Potency
CCCCCON=O | inactive
FC(F)(F)c1ccc(Cl)cc1 | inactive
CON(C)C(=O)Nc1ccc(Cl)cc1 | inactive
COP(=S)(OC)Oc1ccc([N+](=O)[O-])cc1 | inactive
CCCCCCCCC(=O)NCc1ccc(O)c(OC)c1 | inactive
COc1c(C(C)(C)C)cc([N+](=O)[O-])c(C)c1[N+](=O)[O-] | inactive
Cc1ccc(N)cc1 | inactive
CCCCCCCCCCCCCCCC[N+](C)(C)C | 61.1 µM (active) and 5.96 µM (active)
CCc1cnc(C2=NC(C)(C(C)C)C(=O)N2)c(C(=O)O)c1 (stereo unspecified) | inactive
CCCCCBr | inactive
COP(=S)(OC)Oc1ccc(Sc2ccc(OP(=S)(OC)OC)cc2)cc1 | inactive
CC(=O)CCC(C)=O | inactive
CCOP(=O)(O)OCC (tested in a mixture with another compound) | inactive and 24.1 µM (active)
O=[N+]([O-])c1ccc(Cl)c(Cl)c1 | inactive
CC(C)(O)C(=O)Nc1ccc([N+](=O)[O-])c(C(F)(F)F)c1 | inactive
CCCCNC(=O)n1c(NC(=O)OC)nc2ccccc21 | inactive
CCC(Cl)[N+](=O)[O-] (stereo unspecified) | inactive
CCCCCCCCCCCC(=O)O | inactive
OC(Cc1ccccc1Cl)(Cn1cncn1)C1(Cl)CC1 (stereo unspecified) | inactive

experiment: Nuclear factor erythroid 2-related factor 2/antioxidant responsive element (Nrf2/ARE) small molecule agonists: luciferase reporter gene qHTS assay in human keratinocytes (AID 1919969; calls by dose curve; further: nearly all actives have a fitted effect of over 35% in size); conditions: KeratinoSens HaCaT ARE-luciferase, luminescence, 24 h; series mostly up to 92.4 µM

Compound | Potency
C=CC=O | inactive
CCC(C)(C#N)N=NC(C)(C#N)CC (stereo unspecified) | inactive
c1nc[nH]n1 | inactive
c1ccc(Nc2ccc3ccccc3c2)cc1 | 12.1 µM (active) and 21.7 µM (active)
CCOP(=O)(OCC)OP(=O)(OCC)OCC | inactive
Nc1cccnc1 | inactive
Clc1ccccc1Cl | inactive
CCN(CC)C(=S)S | inactive
CC(C)Nc1nc(Cl)nc(NC(C)C)n1 | inactive
Nc1ccc(-c2ccc(N)c(N)c2)cc1N | inactive and 68.6 µM (active)
CC(C)OS(C)(=O)=O | inactive
CCCCOC(=O)c1ccccc1C(=O)O | inactive
CC(=O)[O][Hg][c]1ccccc1 | 864 nM (active) and 2.66 µM (active)
CCCCCCCCCl | inactive
C#CCOS(=O)OC1CCCCC1Oc1ccc(C(C)(C)C)cc1 (stereo unspecified) | 19.4 µM (active) and 19.3 µM (active)
O=S(=O)(O)OOS(=O)(=O)O | inactive
ClCC(Br)CBr (stereo unspecified) | inactive
CC(C)C#N | inactive
CCOC(=O)CC(SP(=O)(OC)OC)C(=O)OCC (stereo unspecified) | inactive and 61.1 µM (active)

Compound | Potency
CCCCCON=O | inactive
FC(F)(F)c1ccc(Cl)cc1 | inactive
CON(C)C(=O)Nc1ccc(Cl)cc1 | inactive
COP(=S)(OC)Oc1ccc([N+](=O)[O-])cc1 | inactive
CCCCCCCCC(=O)NCc1ccc(O)c(OC)c1 | inactive
COc1c(C(C)(C)C)cc([N+](=O)[O-])c(C)c1[N+](=O)[O-] | inactive
Cc1ccc(N)cc1 | inactive and 48.6 µM (active)
CCCCCCCCCCCCCCCC[N+](C)(C)C | inactive
CCc1cnc(C2=NC(C)(C(C)C)C(=O)N2)c(C(=O)O)c1 (stereo unspecified) | inactive
CCCCCBr | inactive
COP(=S)(OC)Oc1ccc(Sc2ccc(OP(=S)(OC)OC)cc2)cc1 | inactive
CC(=O)CCC(C)=O | inactive
CCOP(=O)(O)OCC (tested in a mixture with another compound) | inactive
O=[N+]([O-])c1ccc(Cl)c(Cl)c1 | inactive
CC(C)(O)C(=O)Nc1ccc([N+](=O)[O-])c(C(F)(F)F)c1 | inactive
CCCCNC(=O)n1c(NC(=O)OC)nc2ccccc21 | 54.2 µM (active)
CCC(Cl)[N+](=O)[O-] (stereo unspecified) | inactive
CCCCCCCCCCCC(=O)O | inactive
OC(Cc1ccccc1Cl)(Cn1cncn1)C1(Cl)CC1 (stereo unspecified) | inactive
